The values below come from PubChem BioAssay (NCATS).

Several values for one entry are separate records, joined by “and”; a condition that tells them apart may be missing. Equal entries are not always repeated. Results filed as inconclusive are left out. Some compounds were tested as several samples or in several runs, with calls that do not always agree. Activity calls are given as the source filed them. Unless noted, the call rests on the fitted dose curve.

Test [1] addresses Ubiquitin carboxyl-terminal hydrolase 1 (Homo sapiens) (UniProt O94782). In words: Inhibitors of USP1/UAF1: Pilot qHTS (AID 504865; active means well fitted inhibition curve with a large enough effect;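 further: rhodamine fluorescence freed from ubiquitin-rhodamine substrate followed over time; top concentration of the series differs between compounds; on the % scale 0 is the no-effect control and ±100 the full control effect; nearly all actives have a fitted effect of over 35% in size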). Put shortly: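 In 50mM HEPES pH 7.8 containing 0.5mM EDTA, 1mM TCEP, 0.1 mg/ml BSA and 0.01% Tween-20, 1nM USP1/UAF1 is exposed to compound for 15 min, then Ub-Rho (150nM final) is added and fluorescence is read over time.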
Test [2] addresses Estrogen receptor (Homo sapiens) (UniProt P03372). In words: qHTS assay for small molecule antagonists of estrogen receptor alpha signaling (AID 588513; active means well fitted curve in the direction sought with a large enough effect in the signal ratio, with a control signal flat, not every such curve was filed as active; the % refers to the signal ratio; further: potency means the concentration at half of the fitted maximal effect). Put shortly: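 Fluorescence from CCF4 substrate after 2 h at room temperature gave reporter activity; cells had been exposed to compound and 0.5nM 17-beta-estradiol for 18 h at 37 C. Hill-equation fitting yielded IC50 and maximal response.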

The target in test [3] is Bile acid receptor (Homo sapiens) (UniProt Q96RI1). As to the kind of experiment: qHTS assay for small molecule antagonists of farnesoid X receptor signaling (AID 588526). Further: on the % scale 0 is the no-effect control and ±100 the full control effect. Put shortly: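 Concentration-response titrations were fitted to the Hill equation for half-maximal inhibition and maximal response, with data normalised to 50 uM chenodeoxycholic acid and DMSO control wells. Cells: FXR-UAS-bla HEK293T, dialyzed FBS.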
Chain of Bile acid receptor (Homo sapiens) (Q96RI1 whole entry, looked up): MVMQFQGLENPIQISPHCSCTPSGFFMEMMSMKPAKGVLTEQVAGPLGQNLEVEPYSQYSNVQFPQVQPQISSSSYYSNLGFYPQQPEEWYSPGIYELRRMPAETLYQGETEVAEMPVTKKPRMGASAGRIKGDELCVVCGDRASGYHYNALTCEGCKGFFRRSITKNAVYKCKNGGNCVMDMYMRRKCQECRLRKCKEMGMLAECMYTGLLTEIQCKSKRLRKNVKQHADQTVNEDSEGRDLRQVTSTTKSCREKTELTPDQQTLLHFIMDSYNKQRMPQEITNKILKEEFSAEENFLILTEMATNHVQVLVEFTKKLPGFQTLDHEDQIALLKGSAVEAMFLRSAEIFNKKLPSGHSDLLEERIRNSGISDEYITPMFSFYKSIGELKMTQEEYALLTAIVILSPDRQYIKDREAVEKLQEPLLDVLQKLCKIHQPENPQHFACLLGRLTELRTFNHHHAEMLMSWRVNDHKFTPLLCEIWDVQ

The nature of test [4]: qHTS assay for small molecule antagonists of peroxisome proliferator-activated receptor delta signaling (AID 588535; active means well fitted inhibition curve with a large enough effect in the signal ratio, with a control signal flat, not every such curve was filed as active; the % refers to the signal ratio;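 on max response: cells co-treated with a PPAR-delta agonist as stimulator during compound exposure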). As to conditions: HEK293T PPARd-UAS-bla, beta-lactamase FRET ratio, 18 h; 460 nm channel. In short, it runs like this: (§1)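 Reporter: UAS-bla under PPAR-delta response element, HEK293T host. Medium: 2% charcoal/dextran FBS. Dosing: titration, 18 hrs, 37 C. Detection: CCF4, 2 hrs RT, 405 ex/460 and 530 em.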

Test [5] addresses Peroxisome proliferator-activated receptor delta (Homo sapiens) (UniProt Q03181). The test is described as above. Put shortly: as §1
For test [6], the target named is Peroxisome proliferator-activated receptor gamma (Homo sapiens) (UniProt P37231). As to the kind of experiment: qHTS assay for small molecule agonists of peroxisome proliferator-activated receptor gamma signaling (AID 588536; active means well fitted curve in the direction sought with a large enough effect in the signal ratio, with a control signal flat, not every such curve was filed as active; the % refers to the signal ratio;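 further: 0% = DMSO basal wells and 100% = rosiglitazone at 2 µM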). Put shortly:
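GeneBLAzer PPAR-gamma-UAS-bla HEK293 cells in 1% charcoal/dextran-treated FBS medium were treated 16 h at 37 C with compounds. Beta-lactamase activity was read by CCF4 ratio (460/530 nm). Response was normalized to 2 uM rosiglitazone (100%) and DMSO, then Hill-fitted for EC50 and efficacy.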

Test [7] addresses Vitamin D3 receptor (Homo sapiens) (UniProt P11473). In words: qHTS assay for small molecule antagonists of vitamin D receptor signaling (AID 588541).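 Further: receptor activated by calcitriol during compound treatment; series mostly up to about 77 µM; on the % scale 0 is the no-effect control and ±100 the full control effect.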 Put shortly:
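VDR-UAS-bla HEK293T cells (2000/well, 2% charcoal-stripped FBS) were treated with titrated compounds plus 1-alpha,25-dihydroxyvitamin D3 (50 nM or 3 nM final) for 16 h at 37 C. CCF4 beta-lactamase fluorescence was read; Hill fits gave IC50.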

Test [8] shares this target. In words: qHTS assay for small molecule agonists of vitamin D receptor signaling (AID 588543).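 Further: 0% = DMSO basal and 100% = reference agonist control.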 Put shortly: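 Reporter cells (HEK293T, VDR-UAS-bla) were seeded in medium with 2% charcoal-stripped serum and incubated 5 h, then compounds in concentration series were added for 16 h at 37 °C. Stimulation was scaled between DMSO basal and 50 nM 1α,25-dihydroxyvitamin D3.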

Test [9] in a line: qHTS assay for small molecule agonists of retinoid X receptor alpha signaling (AID 588544).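 On activation: 0% = DMSO basal wells and 100% = reference agonist.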 The settings on record: HEK293T RXRa-UAS-bla, beta-lactamase reporter, 18 h; 530 nm emission.
The target of test [10] is Retinoic acid receptor RXR-alpha (Homo sapiens) (UniProt P19793). Described as above.
Chain of Retinoic acid receptor RXR-alpha (Homo sapiens) (P19793 whole entry, looked up): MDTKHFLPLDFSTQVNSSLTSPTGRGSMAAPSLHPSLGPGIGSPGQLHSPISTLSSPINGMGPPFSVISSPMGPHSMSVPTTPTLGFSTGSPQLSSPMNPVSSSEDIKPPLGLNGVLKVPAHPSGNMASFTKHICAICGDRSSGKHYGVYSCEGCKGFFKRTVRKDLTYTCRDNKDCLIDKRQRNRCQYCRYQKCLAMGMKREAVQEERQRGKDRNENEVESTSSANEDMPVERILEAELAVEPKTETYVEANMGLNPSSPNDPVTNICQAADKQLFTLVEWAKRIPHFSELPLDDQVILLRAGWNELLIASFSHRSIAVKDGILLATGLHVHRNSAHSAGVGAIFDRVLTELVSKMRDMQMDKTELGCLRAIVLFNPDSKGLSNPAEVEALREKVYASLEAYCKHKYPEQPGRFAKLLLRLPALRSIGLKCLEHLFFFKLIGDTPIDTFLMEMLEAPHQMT
The nature of test [11]: qHTS assay for small molecule antagonists of retinoid X receptor alpha signaling (AID 588546; active means well fitted inhibition curve with a large enough effect in the signal ratio, with a control signal flat, not every such curve was filed as active; the % refers to the signal ratio;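 further: cells stimulated with 9-cis-retinoic acid as agonist; on the % scale 0 is the no-effect control and ±100 the full control effect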). As to conditions: HEK293T RXRa-UAS-bla, beta-lactamase ratio, antagonist mode; measured here: W530 green channel, cytotoxicity proxy. In short, it runs like this:
(§2)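 Beta-lactamase reporter inhibition, read as CCF4 fluorescence ratio (ex 405, em 460/530 nm) after 2 h at RT. HEK293T UAS-bla cells, 2500/well, were stimulated with 9-cis-RA at 500 or 100 nM final alongside test compound for 18 h at 37 C.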

Test [12] concerns the target Retinoic acid receptor RXR-alpha (Homo sapiens) (UniProt P19793). The description is as above. As to conditions: HEK293T RXRa-UAS-bla, beta-lactamase ratio, antagonist mode. In short, it runs like this: as §2
Test [13] has as its target DNA dC->dU-editing enzyme APOBEC-3G (Homo sapiens) (UniProt Q9HC16). In words: qHTS for inhibitors of Vif-A3G interactions: Validation (AID 588379; active means well fitted inhibition curve with a large enough effect; further: 0% is about no effect). In short, it runs like this: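 HeLa cells stably expressing Vif and A3G-eYFP, 700 cells/well, incubated overnight at 37 deg C, then exposed to compound overnight at 37 deg C. Inhibition of Vif-mediated degradation read as increased yellow fluorescence (Ex 488/Em 500-530) by laser-scanning cytometry.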

The target of test [14] is Androgen receptor (Homo sapiens) (UniProt P10275). As to the kind of experiment: qHTS assay for small molecule agonists of androgen receptor signaling (AID 588515; active means well fitted curve in the direction sought with a large enough effect in the signal ratio, with a control signal flat; the % refers to the signal ratio; further: on the % scale 0 is the no-effect control and ±100 the full control effect). As to conditions: AR-UAS-bla HEK293, beta-lactamase ratio, agonist 16 h; stronger effect = higher value. In short, it runs like this:
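EC50 and efficacy came from Hill fits of titrations (up to 92 uM) normalized to 30 nM R1881 as 100% and DMSO as 0%. Compound exposure was 16 h at 37 C on AR-UAS-bla HEK293 cells, with a 405/460/530 nm CCF4 fluorescence read.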

The target of test [15] is Glucocorticoid receptor (Homo sapiens) (UniProt P04150). As to the kind of experiment: qHTS assay for small molecule agonists of glucocorticoid receptor signaling (AID 588532; active means well fitted curve in the direction sought with a large enough effect in the signal ratio, with a control signal flat; the % refers to the signal ratio;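 further: 100% = dexamethasone at 0.1 µM and 0% = DMSO only wells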). As to conditions: HeLa MMTV-bla, beta-lactamase ratio, agonist, 18 h; stronger effect = higher value; percent of dexamethasone control, DMSO zero. Put shortly:
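Stimulation of a glucocorticoid response element-driven beta-lactamase gene was measured in HeLa cells. Responses were scaled between DMSO basal and 0.1 uM dexamethasone, then fitted for half-maximal stimulation.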

Test [16] deals with Thyroid hormone receptor beta (Homo sapiens) (UniProt P10828). As to the kind of experiment: qHTS assay for small molecule agonists of thyroid hormone receptor beta signaling (AID 588545). Put shortly: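 Agonist activity was read as beta-lactamase CCF4 fluorescence (405 ex, 460/530 em), scaled between DMSO (0%) and 10 nM T3 (100%), then Hill-fitted for EC50 and efficacy. HEK 293 TR-UAS-bla cells in 2% charcoal/dextran FBS medium were exposed 18 h at 37 C.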
Chain of Thyroid hormone receptor beta (Homo sapiens) (P10828 whole entry, looked up): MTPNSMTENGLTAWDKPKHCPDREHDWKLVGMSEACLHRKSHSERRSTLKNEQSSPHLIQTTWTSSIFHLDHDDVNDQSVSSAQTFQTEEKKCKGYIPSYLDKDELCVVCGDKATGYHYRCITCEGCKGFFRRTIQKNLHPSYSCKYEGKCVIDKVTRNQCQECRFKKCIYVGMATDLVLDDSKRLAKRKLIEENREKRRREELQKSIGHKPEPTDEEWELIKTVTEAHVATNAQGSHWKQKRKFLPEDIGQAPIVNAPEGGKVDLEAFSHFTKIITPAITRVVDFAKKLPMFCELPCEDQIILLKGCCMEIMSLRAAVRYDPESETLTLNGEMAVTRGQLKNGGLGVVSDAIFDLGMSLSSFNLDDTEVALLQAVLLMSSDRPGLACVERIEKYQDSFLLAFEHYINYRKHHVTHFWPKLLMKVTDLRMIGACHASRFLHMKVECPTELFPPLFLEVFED

The target in test [17] is Glucocorticoid receptor (Homo sapiens) (UniProt P04150). In words: qHTS assay for small molecule antagonists of glucocorticoid receptor signaling (AID 588533; active means well fitted inhibition curve with a large enough effect in the signal ratio, with a control signal flat, not every such curve was filed as active; the % refers to the signal ratio). In short, it runs like this: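 Antagonist-mode qHTS: compound titrations added to GRE-bla HeLa cells, then dexamethasone 2 nM final; 18 h, 37 C. CCF4 FRET fluorescence normalized to dexamethasone and DMSO; IC50 from Hill fit.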
Chain of Glucocorticoid receptor (Homo sapiens) (P04150 whole entry, looked up): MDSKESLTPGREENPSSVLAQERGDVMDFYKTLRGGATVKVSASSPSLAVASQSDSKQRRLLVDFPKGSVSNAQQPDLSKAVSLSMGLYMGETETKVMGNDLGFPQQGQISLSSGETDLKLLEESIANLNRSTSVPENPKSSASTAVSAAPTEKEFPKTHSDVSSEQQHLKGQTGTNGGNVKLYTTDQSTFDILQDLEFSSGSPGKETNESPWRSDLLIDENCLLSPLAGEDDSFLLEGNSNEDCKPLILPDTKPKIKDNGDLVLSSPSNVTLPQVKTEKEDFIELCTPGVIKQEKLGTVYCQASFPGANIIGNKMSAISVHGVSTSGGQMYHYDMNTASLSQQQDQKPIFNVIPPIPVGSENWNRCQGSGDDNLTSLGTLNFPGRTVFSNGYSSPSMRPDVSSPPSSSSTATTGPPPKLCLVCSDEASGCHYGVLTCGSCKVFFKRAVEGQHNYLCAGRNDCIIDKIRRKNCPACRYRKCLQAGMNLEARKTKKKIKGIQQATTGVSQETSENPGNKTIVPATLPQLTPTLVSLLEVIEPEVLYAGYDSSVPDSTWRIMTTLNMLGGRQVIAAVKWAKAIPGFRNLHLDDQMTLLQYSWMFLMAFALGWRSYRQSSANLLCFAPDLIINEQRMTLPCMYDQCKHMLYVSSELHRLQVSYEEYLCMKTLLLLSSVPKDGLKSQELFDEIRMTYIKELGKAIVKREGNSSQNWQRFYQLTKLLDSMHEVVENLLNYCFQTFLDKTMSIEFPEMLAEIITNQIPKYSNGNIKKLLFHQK

Chain of Estrogen receptor (Homo sapiens) (P03372 whole entry, looked up): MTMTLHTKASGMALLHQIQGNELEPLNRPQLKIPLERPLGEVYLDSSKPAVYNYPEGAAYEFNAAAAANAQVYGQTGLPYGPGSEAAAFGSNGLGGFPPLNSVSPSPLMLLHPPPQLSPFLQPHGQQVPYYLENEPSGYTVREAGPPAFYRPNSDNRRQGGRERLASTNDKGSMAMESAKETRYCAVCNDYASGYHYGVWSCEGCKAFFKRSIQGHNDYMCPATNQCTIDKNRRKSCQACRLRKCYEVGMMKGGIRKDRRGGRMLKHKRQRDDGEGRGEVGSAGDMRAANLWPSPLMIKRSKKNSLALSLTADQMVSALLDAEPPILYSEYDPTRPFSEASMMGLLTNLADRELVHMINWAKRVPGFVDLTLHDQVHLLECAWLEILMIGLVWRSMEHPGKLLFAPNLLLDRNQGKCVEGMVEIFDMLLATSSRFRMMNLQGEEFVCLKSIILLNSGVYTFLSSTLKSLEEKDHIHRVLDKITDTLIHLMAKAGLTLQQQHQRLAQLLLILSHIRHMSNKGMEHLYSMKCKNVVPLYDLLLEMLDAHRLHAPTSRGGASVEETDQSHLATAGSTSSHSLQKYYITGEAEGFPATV
Chain of Vitamin D3 receptor (Homo sapiens) (P11473 whole entry, looked up): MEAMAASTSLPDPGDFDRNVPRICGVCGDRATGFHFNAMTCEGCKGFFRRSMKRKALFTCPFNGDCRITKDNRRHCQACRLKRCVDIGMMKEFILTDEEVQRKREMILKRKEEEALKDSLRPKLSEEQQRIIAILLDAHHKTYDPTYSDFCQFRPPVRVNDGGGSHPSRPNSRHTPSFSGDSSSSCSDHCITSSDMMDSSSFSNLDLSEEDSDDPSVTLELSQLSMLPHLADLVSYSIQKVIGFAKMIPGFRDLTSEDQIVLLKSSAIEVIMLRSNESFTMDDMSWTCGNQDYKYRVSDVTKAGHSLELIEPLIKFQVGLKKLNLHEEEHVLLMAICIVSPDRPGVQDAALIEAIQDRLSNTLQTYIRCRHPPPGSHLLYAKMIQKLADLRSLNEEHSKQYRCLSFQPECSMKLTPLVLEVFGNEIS
Chain of Ubiquitin carboxyl-terminal hydrolase 1 (Homo sapiens) (O94782 whole entry, looked up): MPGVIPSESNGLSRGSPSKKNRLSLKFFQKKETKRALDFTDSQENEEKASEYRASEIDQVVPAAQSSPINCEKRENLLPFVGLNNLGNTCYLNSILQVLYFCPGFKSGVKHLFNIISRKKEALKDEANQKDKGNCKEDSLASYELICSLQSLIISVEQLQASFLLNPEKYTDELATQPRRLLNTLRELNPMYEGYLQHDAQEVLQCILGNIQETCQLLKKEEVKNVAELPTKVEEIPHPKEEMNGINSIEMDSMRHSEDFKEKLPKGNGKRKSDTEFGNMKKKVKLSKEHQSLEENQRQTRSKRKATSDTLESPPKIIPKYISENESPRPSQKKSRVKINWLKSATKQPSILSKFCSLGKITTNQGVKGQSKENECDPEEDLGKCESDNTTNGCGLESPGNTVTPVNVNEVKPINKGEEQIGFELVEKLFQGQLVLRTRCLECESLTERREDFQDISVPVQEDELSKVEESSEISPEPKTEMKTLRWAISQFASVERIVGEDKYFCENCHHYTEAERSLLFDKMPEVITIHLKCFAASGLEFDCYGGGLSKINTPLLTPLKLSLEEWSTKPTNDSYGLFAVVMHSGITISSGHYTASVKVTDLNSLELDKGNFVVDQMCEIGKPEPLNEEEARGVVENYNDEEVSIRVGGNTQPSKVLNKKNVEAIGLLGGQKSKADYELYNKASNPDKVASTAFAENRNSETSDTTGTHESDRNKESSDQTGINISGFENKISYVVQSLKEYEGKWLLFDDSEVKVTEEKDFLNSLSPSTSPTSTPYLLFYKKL
Chain of Peroxisome proliferator-activated receptor gamma (Homo sapiens) (P37231 whole entry, looked up): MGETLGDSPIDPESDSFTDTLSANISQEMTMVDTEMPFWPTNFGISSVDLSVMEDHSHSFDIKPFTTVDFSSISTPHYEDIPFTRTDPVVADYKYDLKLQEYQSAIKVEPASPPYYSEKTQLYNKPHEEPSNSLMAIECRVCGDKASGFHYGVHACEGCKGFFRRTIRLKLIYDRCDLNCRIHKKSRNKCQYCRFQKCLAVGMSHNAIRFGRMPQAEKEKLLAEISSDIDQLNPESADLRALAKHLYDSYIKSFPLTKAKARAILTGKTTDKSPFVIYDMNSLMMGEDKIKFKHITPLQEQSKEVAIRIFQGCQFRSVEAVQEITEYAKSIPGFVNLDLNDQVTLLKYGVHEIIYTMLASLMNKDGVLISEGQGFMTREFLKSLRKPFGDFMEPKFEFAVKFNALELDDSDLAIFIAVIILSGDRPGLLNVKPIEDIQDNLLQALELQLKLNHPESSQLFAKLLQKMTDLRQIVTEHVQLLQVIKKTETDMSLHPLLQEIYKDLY
Chain of Peroxisome proliferator-activated receptor delta (Homo sapiens) (Q03181 whole entry, looked up): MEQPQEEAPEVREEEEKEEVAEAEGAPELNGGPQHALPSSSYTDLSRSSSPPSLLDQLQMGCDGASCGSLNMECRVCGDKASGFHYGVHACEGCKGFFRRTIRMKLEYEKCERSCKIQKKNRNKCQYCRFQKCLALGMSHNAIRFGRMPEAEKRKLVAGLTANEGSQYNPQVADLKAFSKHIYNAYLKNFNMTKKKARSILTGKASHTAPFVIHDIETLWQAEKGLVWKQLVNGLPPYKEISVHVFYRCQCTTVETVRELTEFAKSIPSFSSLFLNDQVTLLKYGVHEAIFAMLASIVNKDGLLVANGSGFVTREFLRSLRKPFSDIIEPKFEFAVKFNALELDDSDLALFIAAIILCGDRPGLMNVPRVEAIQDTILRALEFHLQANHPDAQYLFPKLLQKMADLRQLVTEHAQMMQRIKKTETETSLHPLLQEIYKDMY

As for `CC(C)O`, the Potency result in test [1] and in [2] was “inactive” in each case. Also, the outcome in [3], in test [5], in [6], in [7], in test [8] and in test [10] was inactive. For the same molecule, the max response was 15.2% in test [4], -10.8% in test [9], -15.1% in [11] and 36.2% (inactive) in [12].

For the molecule `O=C(O)Cc1nn(Cc2ccc(Br)cc2F)c(=O)c2ccccc12`, the Potency entry in [1] is “inactive”. In addition, the outcome in test [13] was inactive.

As for `CC(C)(C)CC(C)(C)c1ccc(OCCO)cc1`, the Potency entry in test [1] and in [2] was “inactive” throughout. In addition, the activation in [14] is -21% (inactive); in test [15] it was 12% (inactive). In addition, the call in [6], in test [7], in [8] and in test [10] was inactive. For the same molecule, the results for the max response in [9], in test [11] and in test [12] were 19.7%, 6.21% and -7.14% (inactive), respectively.

Regarding `N[C@H](CC(=O)O)C(=O)O`, in [1], the Potency entry was “inactive”. Also, the call in test [13] was inactive.

For the molecule `CCCCO`, in test [1], the Potency entry is “inactive”. In addition, the outcome in test [3], in test [5], in test [6], in [7], in test [8] and in test [10] was inactive. In addition, the molecule was called inactive in test [16]. Also, the max response in test [4] was 1.82%; in test [9], -9.48% and 0.366%; in test [11] it was 1.36% and -14.8%; in [12] it was 4.41% (inactive) and -4.75% (inactive).

With `C=C1C(CCl)(CCl)C2(Cl)C(Cl)C(Cl)C1(Cl)C2(Cl)Cl` (centres undefined), in test [14], the activation was -14.5% (inactive).

Regarding `CO/N=C(/C(=O)N[C@@H]1C(=O)N2C(C(=O)O)=C(COC(N)=O)CS[C@H]12)c1ccco1`, the Potency entry in [1] and in test [17] was “inactive” throughout. For the same molecule, the activation in test [15] was 5.73% (inactive). The molecule was classed as inactive in test [6], in [7], in test [8], in test [10] and in [16]. Also, the max response is -14% in test [9], -0.122% in [11] and -5.55% (inactive) in test [12].

For the molecule `CC[C@H]1OC(=O)[C@H](C)[C@@H](O[C@H]2C[C@@](C)(OC)[C@@H](O)[C@H](C)O2)[C@H](C)[C@@H](O[C@@H]2O[C@H](C)C[C@H](N(C)C)[C@H]2O)[C@](C)(O)C[C@@H](C)CN(C)[C@H](C)[C@@H](O)[C@]1(C)O`, the Potency entry in test [1] and in [2] was “inactive” in each case. The molecule was called inactive in test [6], in test [7], in test [8] and in test [16]. Moreover, the max response in test [11] is 13.1%; in [12] it was -8.56% (inactive).

On to `Nc1ccc(N=Nc2ccccc2)c(N)n1`, for which the Potency entry in test [2] was “inactive and 35.5 µM [inhibitor] (active)”. For the same molecule, the activation in test [15] was -10.4% (inactive) and 1.07% (inactive). The Potency result in test [17] is “inactive”. The max response is -2.71% and -25% in test [4]; -10.9% in test [9]; -12.2% in test [11]; -21% (inactive) in test [12]. In addition, the molecule was classed as inactive in test [5], in test [6], in test [7], in test [8] and in [10].

`CCCCC`: the molecule was classed as inactive in test [3], in [5], in test [7], in [8], in [10] and in [16]. For the same molecule, the activation in [15] was 1.13% (inactive). Further, the Potency result in [17] is “inactive”. In addition, the max response in test [4] was 25%; in test [9] it was -1.8%; in test [11], -4.57%; in test [12], 3.28% (inactive).

As for `NCCN`, the Potency entry in [1] and in [2] was “inactive” throughout. Also, the max response was 42.1% in test [4], -12.8% in [9], -1.66% in test [11] and -7.75% (inactive) in test [12]. The outcome in test [5], in [6], in [7], in [8] and in test [10] was inactive.
